Screening data (PubChem BioAssay)
TDP1 cell noCPT: qHTS for Inhibitors of human tyrosyl-DNA phosphodiesterase 1 (TDP1): qHTS in cells in absence of CPT; DT40 Tdp1-/- hTDP1 cells, no CPT, ATP luminescence, 48 h; Potency, µM (highest dose often 46.2 µM), most hits filed as inhibitors; actives 15% (n = 420,000); AID 686978, 2013; also: nearly all actives have a fitted effect of over 55% in size
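Camptothecin absent (DMSO only). Human TDP1-complemented DT40 knockout cells, 400 cells/well, 37 °C for minimum 48 hr; ATP measured via CellTiter-Glo, 30 min dark incubation, luminescence.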
IL-1B inflam inh: inflammasome signaling inhibition, IL-1 beta readout | THP-1 LPS/ATP IL-1B secretion, AlphaLISA, 16 h; active compounds read low | AID 743279 | activity change, % at 57.5 µM | actives 4.7% (n = 360,000); in the data active = activity change below about -50%; inconclusive = mostly about -30% to -49%
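THP-1 cells pretreated 1 hr with compounds (up to 57.5 uM final), then stimulated with LPS (250 ng/mL final) plus ATP (1.25 mM final); secreted IL-1B measured by AlphaLISA after 16 hr, decreased signal indicating inhibition.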
DT40 TDP1 CPT: DT40-hTDP1 cell growth loss with CPT | chicken DT40 Tdp1-/-;hTDP1 cells + 20 nM CPT, ATP luminescence, 48 h | Potency, µM (highest dose often 46.2 µM), hits mostly inhibitors | actives 12% (n = 420,000); also: nearly all actives have a fitted effect of over 55% in size
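Chicken DT40 Tdp1-/- cells complemented with human TDP1, 400 cells/well, exposed to compounds plus 20 nM camptothecin for at least 48 h at 37 C; viability read as ATP content by CellTiter-Glo luminescence.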
TDP1 inh: blocks human tyrosyl-DNA phosphodiesterase 1; AID 485290; actives 0.28% (n = 350,000); Q9NUW8; Potency, µM (series often up to 130 µM), actives largely listed as inhibitors; recombinant TDP1, AlphaScreen DNA substrate cleavage; also: nearly all actives have a fitted effect of over 40% in size
Target sequence (Q9NUW8 whole entry, looked up): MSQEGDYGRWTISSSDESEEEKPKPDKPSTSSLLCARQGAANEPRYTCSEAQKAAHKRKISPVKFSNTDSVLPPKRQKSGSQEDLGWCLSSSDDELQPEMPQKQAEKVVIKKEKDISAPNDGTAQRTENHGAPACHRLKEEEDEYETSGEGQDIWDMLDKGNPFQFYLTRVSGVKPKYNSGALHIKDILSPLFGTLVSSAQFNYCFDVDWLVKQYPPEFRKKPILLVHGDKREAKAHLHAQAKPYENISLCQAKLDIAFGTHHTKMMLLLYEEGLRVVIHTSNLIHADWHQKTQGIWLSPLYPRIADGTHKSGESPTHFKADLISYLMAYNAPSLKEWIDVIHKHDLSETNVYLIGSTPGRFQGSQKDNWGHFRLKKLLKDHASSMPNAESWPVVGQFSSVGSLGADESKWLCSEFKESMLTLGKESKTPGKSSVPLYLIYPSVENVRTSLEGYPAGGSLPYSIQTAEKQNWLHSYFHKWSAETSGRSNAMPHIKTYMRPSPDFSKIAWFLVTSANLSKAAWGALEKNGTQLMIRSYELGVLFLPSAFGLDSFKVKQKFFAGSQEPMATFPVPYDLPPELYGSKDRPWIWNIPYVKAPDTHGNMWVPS
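AlphaScreen read-out: signal falls as enzyme removes the 3' tyrosine-FITC from a 5'-biotinylated DNA oligo (15 nM, 5 min, RT). Enzyme was E. coli-made recombinant Tdp1 at 1 nM, exposed to compound for 15 min beforehand; beads 10 ug/ml, 10 min.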
HepG2 viability: kills HepG2 cells in TGF-b inhibitor counter-screen; HepG2 CAGA-GFP viability, ATP luminescence, 18 h; Potency, µM (top dose mostly 46.1 µM), most hits filed as cytotoxic; actives 0.76% (n = 410,000)
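CellTiter-Glo luminescence gave cytotoxicity after 18 hours at 37 degrees C. The cells were HepG2 CAGA-GFP in 1% FBS DMEM, stimulated with 500 pg/mL TGF-beta after compound addition. %Activity was normalised to no-cell wells (complete cell-killing) and DMSO (no toxicity), and curves were fitted and classified.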
TGFb inhibitor: blocks TGF-b signaling; HepG2 CAGA-GFP TGF-b/SMAD3 reporter, GFP fluorescence, 18 h; TGF-beta stimulated, 500 pg/mL final; Potency, µM (top dose mostly 46.1 µM), most hits filed as inhibitors; actives 1.2% (n = 410,000); AID 588855; also: nearly all actives have a fitted effect of over 65% in size
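Using HEPG2 CAGA-GFP reporter cells at 1000 cells/well, we pinned test compounds, stimulated with recombinant TGF-beta (500 pg/mL final) and measured total well GFP after 18 h.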
Numbers stand for hits; 0 = inactive; ? = inconclusive; - = no result shown; ! = repeats disagree; [ ] = dose if it differs, or a comment. A selection: hits, their analogues and other compounds. The true share with any hit is near 18%. Unless noted, calls follow the shape of the dose curve; as a rule, active = well fitted curve in the direction sought with a large enough effect; inconclusive = small, poorly fitted or top-dose-only effect, or another doubt; inactive = no such curve, though single readings can be large; an effect the other way counts as inactive or inconclusive.

SMILES | TDP1 cell noCPT | IL-1B inflam inh | DT40 TDP1 CPT | TDP1 inh | HepG2 viability | TGFb inhibitor
CC(=O)Nc1ccc(Nc2nnc(-c3ccc(C)c(S(=O)(=O)NCC4CCCO4)c3)c3ccccc23)cc1 (centres undefined) | 0 | 0 | 0 | 0 | 0 | 0
CCc1sc(C(=O)Nc2ccccc2N2CCOCC2)cc1C | ? | 0 | 23µM | 0 | 0 | 0
Cc1ccc(Cl)cc1N1CCN(C(=O)c2noc3c2CCCC3)CC1 | ? | - | 12µM | 0 | 0 | ?
CC[C@H]1C/C=C\Cc2ccccc2[C@H](C(=O)C[C@@H](O)CC(C)=O)OC1=O | 0 | 0 | 0 | 0 | 0 | 0
CC1CC(C)(C)C2=NCCN21 (centres undefined) | 0 | 0 | 0 | - | 0 | 0
CC1C(=O)N(Cc2cn(Cc3ccco3)nn2)CCS(=O)(=O)N1Cc1ccc(-c2ccc(F)cc2)cc1 (centres undefined) | ? | 0 | ? | - | 0 | 0
C=C(C)COc1ccc2c(C)c(CC(=O)OC)c(=O)oc2c1C | 12µM | 0 | 18µM | 0 | 0 | 0
Cc1cc(C)n2nc(C(=O)OCC(=O)Nc3ccc(C)c(S(=O)(=O)N4CCOCC4)c3)nc2n1 | 0 | 0 | 0 | 0 | 0 | 0
Cn1c(=O)c2c(nc(NCc3ccccc3)n2CCCc2ccccc2)n(C)c1=O | 5.2µM | 0 | 9.2µM | 0 | 0 | ?
Clc1ccc(CN2CCSCC2)c(Cl)c1 | 0 | 0 | 0 | - | 0 | 0
CCNC(=S)N1CCN(c2ccc([N+](=O)[O-])cc2)CC1 | 0 | 0 | 0 | 0 | 0 | 0
COc1ccc(-c2nc(CCl)cs2)cc1 | 5.8µM | 0 | 8.2µM | 0 | 0 | 0
CCOc1ccccc1NC(=O)c1ccccc1-c1nc(-c2ccccc2OC)no1 | 9.2µM | 0 | 16µM | 0 | 0 | 0
NC(c1ccccc1)c1csc(NC(=O)Nc2ccccc2Oc2ccccc2)n1 (centres undefined) | 15µM | 0 | ? | - | 0 | ?
CCOc1ccccc1NC(=O)CN1CCN(Cc2ccccc2)CC1 | 0 | 0 | 0 | - | 0 | 0
COc1ccc(C(=O)Nc2ccc3nc(SCC(=O)N4CCOCC4)sc3c2)cc1 | ? | - | ? | 0 | 0 | 0
Cc1cc(C)n(-c2ccc(C(=O)OCC(=O)Nc3ccccc3F)cc2)n1 | 0 | 0 | 0 | 0 | 0 | 0
COc1cc2c(cc1O)CCC1C2CC[C@@]2(C)C1CC[C@@H]2O (some centres undefined) | 1.88µM | - | 2.37µM | 0 | - | -
O=C1C=C(Nc2ccccc2)c2ccccc2C1=O | 4.6µM | 0 | 7.3µM | 0 | 3.5µM | 3.2µM
O=C(Nc1ccc(OCc2ccccc2)cc1)c1cccnc1 | 0 | 0 | 0 | 0 | 0 | 0
CC(C)NC(=O)C1(C)CCN1C(=O)C1(c2ccccc2)CC1 (centres undefined) | 0 | 0 | ? | - | 0 | 0
COC(=O)c1cccc(NC(=S)NCc2ccc(Cl)cc2)c1 | ? | 0 | ? | 0 | 0 | 0
COc1cc2c(cc1OC)CN(C(C)C(=O)N1CCc3ccccc31)CC2 (centres undefined) | 18µM | 0 | ? | 0 | 0 | 0
Cc1cc2cc(CNC(=O)c3ccc(Br)o3)ccc2[nH]1 | ? | 0 | ? | - | 0 | 0
OCC[C@@H]1C[C@H](O)[C@@H](O)[C@]2(Cc3ccccc3CCO2)O1 | 0 | 0 | 0 | - | 0 | 0
SMILES | TDP1 cell noCPT | IL-1B inflam inh | DT40 TDP1 CPT | TDP1 inh | HepG2 viability | TGFb inhibitor
CCOC(=O)c1cc(C(=O)c2cccs2)n2ccc(C(C)=O)cc12 | 23.1µM | 0 | ? | 0 | 0 | 0
Cc1ccc(N2C(=O)CS(=O)(=O)C23C(=O)N(Cc2cccc(F)c2)c2ccccc23)cc1Cl (centres undefined) | 23.1µM | - | 23.1µM | 0 | 0 | 0
CCCCCCCCCn1c2c(c(=N)c3c1CCC3)CCC2 | 0.018µM | -97 | 0.058µM | 0 | 0 | 4.5µM
COc1ccccc1-c1cn[nH]c1-c1ccc(OCc2ccccc2)cc1O | ? | -99 | 0 | - | 0 | ?
Cc1cc(C)cc(NC(=O)Cc2csc(COc3cccc(C)c3)n2)c1 | 0 | - | 0 | 0 | 0 | 0
COC(=O)C1=C(C(=O)OC)[C@@H]2N(Cc3ccccc3)c3ccccc3[C@@]23C[C@@H](C(=O)OC)N(C(=O)c2cc(C)oc2C)C3=N1 | 18.4µM | 0 | 23.1µM | 0[12.3 µM] | 0 | 0
COc1cccc(CN(C)c2nc(-c3cccs3)nc3ccccc23)c1 | 21µM | 0 | 18µM | 0 | 0 | ?
CCCCCCCn1c2c(c(=N)c3c1CCC3)CCCC2 | 0.33µM | 0 | 0.41µM | 0 | 0 | ?
CC1(C)N=c2ccc([N+](=O)[O-])c(N)c2=[N+]1[O-] | 21µM | 0 | 15µM | - | 0 | ?
CC1(C)CC(=O)C2=C(C1)NC(Nc1nc3ccccc3o1)=NC2c1ccccc1Cl (centres undefined) | 7.1µM | - | 5.6µM | 0 | 0 | 0
COCCn1c(C)cc(C(=O)CSc2nc3ccccc3c(=O)[nH]2)c1C | 14.6µM | 0 | 16.4µM | 0 | 0 | 0
CC1(N=Cc2cc(Cl)ccc2O)COP(=O)(Nc2ccccc2)OC1 (centres undefined) | 0 | 0 | 0 | - | 0 | ?
Cc1ccc(-n2cccc2/C=C2\C(=N)N3N=C(c4ccco4)SC3=NC2=O)cc1 | 0 | 0 | ? | 56µM | 0 | 0
COc1ccc(-c2noc(CCCC(=O)NC3CCCCC3)n2)cc1 | 23µM | 0 | 21µM | 0 | 0 | 0
Cc1cc(NC(=O)c2ccc(C)s2)n(-c2nc3ccccc3[nH]2)n1 | 21µM | 0 | ? | 0 | 0 | ?
COc1cc2nc3c4ccccc4n(CC#N)c3nc2cc1OC | - | - | - | 0 | - | -
CCCOC(=O)CSc1nc(N)c(C#N)c(-c2ccco2)c1C#N | 0 | -88 | 0 | - | 0 | 0
CNC(=S)N1N=C(c2ccc(OC)cc2)CC1c1ccc(Cl)cc1Cl (centres undefined) | 0 | 0 | 0 | - | 0 | 0
COc1ccccc1-c1ccc(/C=C2\C=CC(=O)O2)o1 | ? | - | 20.6µM | - | 0 | 0
Cc1cccc(C(=O)OCC(=O)N2CCCC2=O)c1[N+](=O)[O-] | 0 | 0 | 0 | 0 | 0 | 0
Cc1cccc2cc(CN(Cc3ccc(F)cc3)C(=O)N(C)C)c3nnnn3c12 | 21µM | 0 | 23µM | 0 | 0 | 0
Cc1ccc(CN(Cc2ccco2)C(=O)COc2c(C)cc(C)cc2C)cc1 | 9.2µM | - | 23µM | 0 | 0 | ?
O=C(NCc1cccc(Cl)c1)c1ccc(S(=O)(=O)Nc2cccc(C(F)(F)F)c2)cc1 | ? | -78 | ? | 0 | 10µM | ?
